From PubChem BioAssay AID720519 (National Center for Advancing Translational Sciences (NCATS), 2013)
Inconclusive results are not listed. The source made the active and inactive calls. The call rests on the fitted dose curve; in most records, active means well fitted activation curve with a large enough effect; inconclusive means small, poorly fitted or top-dose-only effect; inactive means flat fitted curve, though single readings scatter.

Test: qHTS for Inhibitors of Cell Surface uPA Generation: Confirmatory Assay for Cherry-picked Compounds
Conditions: cell surface uPA activity generation, qHTS confirmation; series mostly up to 115 µM
Procedure, shortened: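 RAW 264.7 cells at 4000/well, incubated overnight, then treated with compounds. After 24 h at 37 C, viability was read by ATPlite luminescence. An increase in signal indicates blocked uPA-dependent LF entry.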

Potency, inactive:
Cc1ccc(/C=C/C(=O)O)cc1S(=O)(=O)N1CCc2ccccc21
COc1ccccc1CNC(=O)CCn1c(=O)oc2ccccc21
CC(=O)c1ccc(NC(=O)Nc2ccc(Br)cc2C)cc1
CCCCn1c(C2CCCCC2)nc2cc3[nH]c(=O)c(C(C)C)nc3cc21
NC(=O)C1CCN(C(=O)c2cccc3ccccc23)CC1
O=C1C=C(NNC(=O)c2ccncc2)CC(c2ccccc2)C1 (stereo unspecified)
C/C(=N\NC(=O)c1ccccc1)c1c(C)[nH]n(-c2ccccc2)c1=O
NC(=O)c1ccc(NC(=O)CN2CCN(S(=O)(=O)c3ccc4ccccc4c3)CC2)cc1
Cc1ccc(S(=O)(=O)N2CCOCC2)cc1C(=O)OC1CCOC1=O (stereo unspecified)
CN(Cc1ccc(C(C)(C)C)cc1)C(=O)Cc1ccc(S(=O)(=O)N2CCOCC2)s1
CCC(C)NC(=O)c1ccc2nc(-c3ccc(OC)c(OC)c3)c(-c3ccc(OC)c(OC)c3)nc2c1 (stereo unspecified)
O=C1CCCc2ccccc2N1Cc1ccc(F)cc1
CN(C)C(=S)Nc1ccc(S(=O)(=O)N2CCCCC2)cc1
Cn1cnc([N+](=O)[O-])c1Sc1ccc(Br)cc1
O=C(CCCC(=O)N(c1cccc(F)c1)C(C(=O)NC1CCCC1)c1ccc(O)cc1)Nc1ccccn1 (stereo unspecified)
CCOC(=O)C1CCCN(CC(=O)Nc2ccc(C(=O)Nc3ccccc3OC)cc2)C1 (stereo unspecified)
CS(=O)(=O)Nc1cccc(C2=NN(S(=O)(=O)c3ccccc3)C(c3ccco3)C2)c1 (stereo unspecified)
CNS(=O)(=O)c1cc(-c2nnc(Nc3ccc(CC(N)=O)cc3)c3ccccc23)ccc1C
O=C(NC[C@H]1CCCO1)c1cccc2c1C(=O)c1ccc(-c3ccc(F)cc3OCc3ccccc3)cc1S2(=O)=O
COC(=O)/C(C#N)=C\c1c(OC)[nH]c2ccccc12
COc1ccc(C[C@@H]2OC3(C=CC(=O)C=C3)O[C@H]2Cc2ccc(OC)cc2)cc1
